Reference: PubChem BioAssay (Tox21)
Records with an inconclusive call do not appear. Calls of active or inactive are those of the source. Unless noted, calls follow the shape of the full dose curve.

Tests used:
[1] = Nuclear factor erythroid 2-related factor 2/antioxidant responsive element (Nrf2/ARE) small molecule agonists: qHTS cell viability counter screen in human keratinocytes (AID 1919968; active = well fitted curve in the direction sought with a large enough effect in the repeat runs; an effect the other way counts as inactive or inconclusive; also: nearly all actives have a fitted effect of over 55% in size; also: potency is read from the fitted curve at half-maximal effect)
How it was run: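 In human HaCaT keratinocytes stably expressing an ARE-driven luciferase, compound exposure lasted 23 h at 37 C under 5% CO2. Viable cells are quantified with a protease-based fluorogenic reagent (CellTiter-Fluor) read 1 h after addition.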

[2] = Nuclear factor erythroid 2-related factor 2/antioxidant responsive element (Nrf2/ARE) small molecule agonists: luciferase reporter gene qHTS assay in human keratinocytes (AID 1919969); also: nearly all actives have a fitted effect of over 35% in size; also: potency is read from the fitted curve at half-maximal effect
[3] = biological target: Gonadotropin-releasing hormone receptor (Homo sapiens) (UniProt P30968); assay: Human gonadotropin-releasing hormone receptor (GnRHR) small molecule agonists, calcium flux assay in GnRHR-HEK293 cells (AID 1920063); also: nearly all actives have a fitted effect of over 35% in size
Sequence of Gonadotropin-releasing hormone receptor (Homo sapiens) (P30968 whole entry, looked up): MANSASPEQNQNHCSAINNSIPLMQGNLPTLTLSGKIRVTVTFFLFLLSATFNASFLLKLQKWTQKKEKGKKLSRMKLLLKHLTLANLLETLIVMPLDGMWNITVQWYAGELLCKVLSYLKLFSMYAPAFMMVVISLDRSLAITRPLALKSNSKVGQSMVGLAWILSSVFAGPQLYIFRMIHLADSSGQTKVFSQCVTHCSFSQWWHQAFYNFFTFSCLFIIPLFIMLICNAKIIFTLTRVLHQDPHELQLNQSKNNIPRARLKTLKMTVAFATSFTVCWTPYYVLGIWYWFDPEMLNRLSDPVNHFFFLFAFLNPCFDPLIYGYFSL
How it was run: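 Intracellular calcium rise is the read-out: engineered human GnRHR HEK293 cells, dye-loaded, are exposed to DMSO-dissolved compounds and fluorescence at Ex/Em 480/540 is tracked for 3 min.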

[4] = biological target: KiSS-1 receptor (Homo sapiens) (UniProt Q969F8); assay: Human kisspeptin (KISS1R) small molecule agonists, calcium flux assay in KISS1R-HEK293 cells (AID 1920064; active = well fitted curve in the direction sought with a large enough effect in the repeat runs; an effect the other way counts as inactive or inconclusive)
Sequence of KiSS-1 receptor (Homo sapiens) (Q969F8 whole entry, looked up): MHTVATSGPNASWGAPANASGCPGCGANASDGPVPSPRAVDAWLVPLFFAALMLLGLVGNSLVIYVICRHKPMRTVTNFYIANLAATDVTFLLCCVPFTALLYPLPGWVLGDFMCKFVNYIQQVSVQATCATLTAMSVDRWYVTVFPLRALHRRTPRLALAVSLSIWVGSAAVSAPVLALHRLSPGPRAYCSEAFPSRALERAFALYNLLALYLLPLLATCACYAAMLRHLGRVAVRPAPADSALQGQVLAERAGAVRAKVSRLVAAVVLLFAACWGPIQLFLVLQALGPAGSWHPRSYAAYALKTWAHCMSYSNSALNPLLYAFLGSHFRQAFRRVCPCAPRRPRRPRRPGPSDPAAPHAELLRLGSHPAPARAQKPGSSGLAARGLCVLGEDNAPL
How it was run: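 Concentration-response testing used 15 concentrations in triplicate on human KISS1R-expressing HEK293 cells. Calcium-dependent fluorescence (Ex/Em 480/540) was followed kinetically for 3 min after compound transfer.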

[5] = G protein-coupled receptor (GPCR) small molecule agonists, calcium flux assay: HEK293 wild type cell line counter screen (AID 1920065)
How it was run: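 Fluorescence intensity signals activation. After overnight (18 h) culture and a 1 h calcium dye load at 37 C, compounds are added by pin tool and the plate read at 480/540 nm for 3 min in 1 s steps.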

[6] = p53 small molecule agonists, cell-based qHTS assay with human liver microsomes (AID 1963577);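 also: p53 response element beta-lactamase reporter cells with liver microsomes plus NADPH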
How it was run: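 p53RE-bla cells; 5 h settle, 37 C/5% CO2; cpd + HLM 0.5 mg/mL + NADPH 0.5 mg/mL (final); 16 h 37 C; LiveBLAzer 2 h RT dark; fluorescence readout.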

[7] = p53 small molecule agonists, cell-based qHTS assay with rat liver microsomes (AID 1963578)
How it was run: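 Rat liver microsome activation: microsomes 0.5 mg/mL, NADPH 0.5 mg/mL final; p53RE-bla cells, 16 h 37 C; LiveBLAzer readout, 2 h RT dark.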

[8] = p53 small molecule agonists, cell-based qHTS assay with human liver microsomes: qHTS cell viability counter screen (AID 1963579); also: nearly all actives have a fitted effect of over 45% in size
How it was run: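 Luminescent CellTiter-Glo read-out, 30 min at room temperature, gauged cytotoxicity in p53RE-bla cells exposed 16 h at 37 C to DMSO-dissolved compounds with metabolic activation by human liver microsomes and NADPH, each 0.5 mg/mL final.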

[9] = p53 small molecule agonists, cell-based qHTS assay with rat liver microsomes: qHTS cell viability counter screen (AID 1963580); also: nearly all actives have a fitted effect of over 45% in size
How it was run: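 Counter screen for cytotoxicity under metabolic activation: rat liver microsomes and NADPH, 0.5 mg/mL final each, added with compounds to p53RE-bla HCT-116 cells; 16 h at 37 C, then ATP luminescence read.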

[10] = p53 small molecule agonists, cell-based qHTS assay: qHTS cell viability counter screen (AID 1963581); also: nearly all actives have a fitted effect of over 45% in size
How it was run: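 Luminescence from CellTiter-Glo, reflecting ATP content, serves as the cytotoxicity measure; it is taken after the 2 h reporter substrate step in HCT-116 p53RE-bla cells dosed for 16 h at 37 C.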

[11] = biological target: 5-hydroxytryptamine receptor 2A (Homo sapiens) (UniProt P28223); assay: 5-hydroxytryptamine receptor 2A (HTR2A) small molecule antagonists, cell-based qHTS assay (AID 1963586); also: nearly all actives have a fitted effect of over 45% in size
Sequence of 5-hydroxytryptamine receptor 2A (Homo sapiens) (P28223 whole entry, looked up): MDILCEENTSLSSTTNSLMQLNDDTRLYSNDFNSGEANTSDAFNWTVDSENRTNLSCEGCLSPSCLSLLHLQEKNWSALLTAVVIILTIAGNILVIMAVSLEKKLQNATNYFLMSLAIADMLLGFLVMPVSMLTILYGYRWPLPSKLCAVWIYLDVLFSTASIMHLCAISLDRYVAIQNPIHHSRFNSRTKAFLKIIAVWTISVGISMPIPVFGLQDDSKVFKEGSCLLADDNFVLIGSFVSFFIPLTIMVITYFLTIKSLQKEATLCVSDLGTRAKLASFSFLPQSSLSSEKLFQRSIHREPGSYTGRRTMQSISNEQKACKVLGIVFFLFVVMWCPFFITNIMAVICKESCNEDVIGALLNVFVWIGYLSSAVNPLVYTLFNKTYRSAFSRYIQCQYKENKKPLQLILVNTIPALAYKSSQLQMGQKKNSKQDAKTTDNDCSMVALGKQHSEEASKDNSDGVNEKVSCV
How it was run: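 CHO cells stably expressing human HTR2A were plated for 18 h at 37 C, then loaded with calcium dye for 1 h. Compounds were preincubated 5 min at room temperature before DOI (4 nM solution) was added. Kinetic fluorescence was read for 3 min.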

[12] = biological target: 5-hydroxytryptamine receptor 2A (Homo sapiens) (UniProt P28223); assay: 5-hydroxytryptamine receptor 2A (HTR2A) small molecule agonists, cell-based qHTS assay (AID 1963587); also: nearly all actives have a fitted effect of over 30% in size
How it was run: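 HTR2A-CHO cells, plated 18 h at 37 C/5% CO2, dye-loaded 1 h at 37 C; compounds in DMSO added by pin tool (agonist mode). Intracellular calcium flux read as kinetic fluorescence on FDSS over 2 min at 1 s intervals.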

[13] = biological target: Muscarinic acetylcholine receptor M1 (Homo sapiens) (UniProt P11229); assay: Cholinergic receptor muscarinic 1 (CHRM1) small molecule antagonists, cell-based qHTS assay (AID 1963588); also: nearly all actives have a fitted effect of over 40% in size
Sequence of Muscarinic acetylcholine receptor M1 (Homo sapiens) (P11229 whole entry, looked up): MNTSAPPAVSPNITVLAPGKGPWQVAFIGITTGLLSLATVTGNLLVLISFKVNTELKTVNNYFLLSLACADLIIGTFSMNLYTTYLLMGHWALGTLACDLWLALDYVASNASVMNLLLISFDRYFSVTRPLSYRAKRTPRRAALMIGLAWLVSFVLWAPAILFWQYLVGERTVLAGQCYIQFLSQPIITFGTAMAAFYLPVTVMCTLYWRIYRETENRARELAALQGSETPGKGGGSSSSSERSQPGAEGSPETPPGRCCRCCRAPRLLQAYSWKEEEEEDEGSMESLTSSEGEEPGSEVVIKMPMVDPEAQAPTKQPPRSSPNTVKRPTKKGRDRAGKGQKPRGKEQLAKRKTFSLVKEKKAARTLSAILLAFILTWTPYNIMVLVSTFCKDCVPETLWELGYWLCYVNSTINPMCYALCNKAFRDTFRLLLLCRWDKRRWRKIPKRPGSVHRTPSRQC
How it was run: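 Compounds were tested at 15 concentrations in three independent runs. Dye-loaded CHRM1-CHO cells were exposed 5 min at room temperature before stimulation by acetylcholine added at 50nM. Intracellular calcium was read kinetically on FDSS for 3 min.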

[14] = biological target: Muscarinic acetylcholine receptor M1 (Homo sapiens) (UniProt P11229); assay: Cholinergic receptor muscarinic 1 (CHRM1) small molecule agonists, cell-based qHTS assay (AID 1963589); also: nearly all actives have a fitted effect of over 35% in size
How it was run: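 Fluorescent calcium dye reports M1 activation in stably transfected CHO cells. Compounds, 15 concentrations, added after 1 h dye loading at 37 C; kinetic reading at 1 sec intervals.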

[15] = cAMP Responsive Elements (CRE) small molecule agonists, cell-based qHTS assay (AID 1963590)
How it was run: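 Compound exposure lasted 3 h at 37 C/5% CO2 in CRE-bla HEK 293T cells grown in assay medium with 10% dialyzed FBS and 25 mM HEPES. Reporter signal came from LiveBLAzer B/G FRET substrate, 2 h, room temperature.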

[16] = cAMP Responsive Elements (CRE) small molecule antagonists, cell-based qHTS assay (AID 1963591; active = well fitted inhibition curve with a large enough effect in the signal ratio in the repeat runs, not every such curve was filed as active; the % refers to the signal ratio; also: potency is read from the fitted curve at half-maximal effect)
How it was run: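 Stimulation used NKH477 at a final 0.25 uM for 3 h in compound-treated CRE-bla HEK293T cells, seeded 18 h beforehand. Reporter activity was measured with LiveBLAzer B/G FRET substrate after 2 h at room temperature.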

[17] = biological target: Beta-2 adrenergic receptor (Homo sapiens) (UniProt P07550); assay: Adrenergic beta2 receptor (ADRB2) small molecule antagonists, cell-based qHTS assay (AID 1963592); also: series mostly up to about 92 µM; nearly all actives have a fitted effect of over 50% in size
Sequence of Beta-2 adrenergic receptor (Homo sapiens) (P07550 whole entry, looked up): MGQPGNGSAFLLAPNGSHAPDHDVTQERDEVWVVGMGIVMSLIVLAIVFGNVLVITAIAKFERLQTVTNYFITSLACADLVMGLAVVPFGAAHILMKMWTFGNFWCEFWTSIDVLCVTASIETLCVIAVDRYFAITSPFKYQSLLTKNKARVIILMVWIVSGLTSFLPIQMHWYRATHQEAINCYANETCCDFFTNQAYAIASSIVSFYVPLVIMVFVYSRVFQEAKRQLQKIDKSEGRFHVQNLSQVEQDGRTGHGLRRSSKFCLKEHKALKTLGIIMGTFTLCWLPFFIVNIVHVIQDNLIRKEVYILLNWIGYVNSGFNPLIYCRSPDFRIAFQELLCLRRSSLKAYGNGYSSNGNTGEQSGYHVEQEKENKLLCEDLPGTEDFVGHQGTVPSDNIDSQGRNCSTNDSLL
How it was run: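 Assay format: CHO-ADRB2 cells, 18-20hr seeding at 37C/5% CO2, then compound plus 1nM isoproterenol agonist mix for 0.5hr RT. Homogeneous time-resolved fluorescence cAMP detection after 1hr, expressed as 665/615 nm ratio.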

[18] = biological target: Beta-2 adrenergic receptor (Homo sapiens) (UniProt P07550); assay: Adrenergic beta2 receptor (ADRB2) small molecule agonists, cell-based qHTS assay (AID 1963593);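 also: CHO cells stably overexpressing human ADRB2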
How it was run: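 CHO cells stably over-expressing ADRB2 were plated overnight at 37C, then dosed with compounds plus a stimulation mix containing 100uM IBMX and 25uM Ro-20-1724 for 0.5hr at room temperature. cAMP was measured by HTRF competition, 1hr.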

[19] = biological target: D(2) dopamine receptor (Homo sapiens) (UniProt P14416); assay: Dopamine D2 receptor (DRD2) small molecule agonists, cell-based qHTS assay (AID 1963594); also: nearly all actives have a fitted effect of over 35% in size
Sequence of D(2) dopamine receptor (Homo sapiens) (P14416 whole entry, looked up): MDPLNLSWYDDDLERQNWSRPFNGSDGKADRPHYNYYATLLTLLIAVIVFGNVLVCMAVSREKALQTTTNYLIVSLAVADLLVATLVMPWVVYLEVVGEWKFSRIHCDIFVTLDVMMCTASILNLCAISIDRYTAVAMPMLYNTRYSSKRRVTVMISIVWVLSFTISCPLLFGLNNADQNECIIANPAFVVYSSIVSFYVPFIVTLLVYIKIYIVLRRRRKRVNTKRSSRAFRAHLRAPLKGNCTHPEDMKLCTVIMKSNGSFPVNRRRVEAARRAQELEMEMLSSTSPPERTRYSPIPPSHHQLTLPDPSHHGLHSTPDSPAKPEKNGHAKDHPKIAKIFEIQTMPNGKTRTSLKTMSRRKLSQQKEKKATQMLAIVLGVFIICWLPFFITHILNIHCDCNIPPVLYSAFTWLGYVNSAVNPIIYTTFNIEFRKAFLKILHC
How it was run: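 HEK293 cells stably expressing DRD2 were cultured 24 h at 37 C, then given Ro20-1724 (0.1 mM final) and compounds for 10 min at room temperature. NKH477 (200nM) was then added for 30 min. cAMP was read by HTRF.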

[20] = biological target: D(2) dopamine receptor (Homo sapiens) (UniProt P14416); assay: Dopamine D2 receptor (DRD2) small molecule antagonists, cell-based qHTS assay (AID 1963595; active = well fitted inhibition curve with a large enough effect in the signal ratio in the repeat runs, with a control signal flat; the % refers to the signal ratio)
How it was run: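 HEK293 cells stably expressing DRD2, preincubated with 0.1 mM Ro20-1724 and compounds 10 min, were stimulated with 200 nM NKH477 plus 12 nM quinpirole for 30 min at room temperature; cAMP measured by HTRF (665/620 nm).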
% is scaled to controls: 0 for no effect and ±100 for the full control effect.

Cc1nc(C)c(C)nc1C
inactive: Potency [1] | Potency [2] | Potency [3] | Potency [4] | Potency [5] | Potency [6] | Potency [7] | Potency [8] | Potency [9] | Potency [10] | Potency [11] | Potency [12] | Potency [13] | Potency [14] | Potency [15] | Potency [16] | Potency [17] | Potency [18] | Potency [19] | Potency [20]

CC1CNCC(C)O1 (stereo not given)
inactive: Potency [1] | Potency [2] | Potency [3] | Potency [4] | Potency [5] | Potency [6] | Potency [7] | Potency [8] | Potency [9] | Potency [10] | Potency [12] | Potency [13] | Potency [14] | Potency [16] | Potency [17] | Potency [19] | Potency [20]

CC[C@H]1CN2CCc3cc(OC)c(OC)cc3[C@@H]2C[C@@H]1C[C@H]1NCCc2cc(OC)c(OC)cc21
inactive: Potency [2] | Potency [3] | Potency [4] | Potency [5] | Potency [6] | Potency [7] | Potency [8] | Potency [9] | Potency [10] | Potency [15] | Potency [17] | Potency [18] | Potency [20]
active: Potency [1] 274 nM | Potency [16] 1680 nM

Oc1ccc(OCc2ccccc2)cc1
active: Potency [2] 8450 nM
inactive: Potency [1] | Potency [3] | Potency [4] | Potency [5] | Potency [6] | Potency [7] | Potency [8] | Potency [9] | Potency [10] | Potency [15] | Potency [17] | Potency [18] | Potency [19] | Potency [20]

CCCCCCCCCCCCCCC(=O)O
inactive: Potency [1] | Potency [2] | Potency [3] | Potency [4] | Potency [5] | Potency [6] | Potency [7] | Potency [8] | Potency [9] | Potency [10] | Potency [12] | Potency [14] | Potency [15] | Potency [17] | Potency [19] | Potency [20]

CC(=O)OCCCc1ccccc1
inactive: Potency [1] | Potency [2] | Potency [3] | Potency [4] | Potency [5] | Potency [6] | Potency [7] | Potency [8] | Potency [9] | Potency [10] | Potency [11] | Potency [12] | Potency [13] | Potency [14] | Potency [15] | Potency [16] | Potency [17] | Potency [18]

CC(O)Cn1cnc2c1c(=O)n(C)c(=O)n2C (stereo not given)
inactive: Potency [1] | Potency [2] | Potency [3] | Potency [4] | Potency [5] | Potency [6] | Potency [7] | Potency [8] | Potency [9] | Potency [10] | Potency [11] | Potency [12] | Potency [13] | Potency [14] | Potency [15] | Potency [16] | Potency [17] | Potency [18] | Potency [19] | Potency [20]

O=C(O)Cc1cccc(-c2cc(CCCCCCc3ccc(O[C@H]4O[C@H](CO)[C@@H](O)[C@H](O)[C@@H]4O)c(-c4cccc(CC(=O)O)c4)c3)ccc2O[C@H]2O[C@H](CO)[C@@H](O)[C@H](O)[C@@H]2O)c1
inactive: activity change, negative = cytotoxicity [1] -1.5% [at 0.349 µM] | activity, positive = activation [2] -5.74% [at 0.349 µM] | activity change [3] -0.17% [at 0.217 µM, stronger effect = higher value] | activation [4] -0.687% [at 0.29 µM] | activation [5] -0.122% [at 0.217 µM] | activation [6] -2.66% [at 0.249 µM] | activation [7] 1.81% [at 0.249 µM] | activity change, negative = cytotoxicity [8] 0.362% [at 0.249 µM] | activity change, negative = cytotoxicity [9] 2.63% [at 0.249 µM] | activity change, negative = cytotoxicity [10] -10.7% [at 0.249 µM] | activity, negative = inhibition [11] 2.29% [at 0.233 µM] | activation [12] 17.6% [at 0.292 µM] | activity, negative = inhibition [13] 12.9% [at 0.232 µM] | activation [14] -0.265% [at 0.29 µM] | activation [15] 1% [at 0.349 µM] | activity change, negative = inhibition [16] -10.4% [at 0.349 µM] | activity change, negative = inhibition [17] 2.66% [at 0.349 µM] | activation [19] -1.23% [at 0.349 µM] | activity change, negative = inhibition [20] -1.71% [at 0.348 µM]
